# High-throughput results (PubChem BioAssay)
# L929 necroptosis = L929 zVAD cell death inhibition | L929 zVAD necroptosis rescue, ATP luminescence, 24 h; with zVAD 60 µM | viability rescue, % at 10 µM | 220,000 compounds, 0.38% hits;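 active = activation, scaled between plate controls, above about 75%, limit read from the data; inactive = activation under that limit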;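 note: 0% = zVAD with DMSO and 100% = DMSO alone without zVAD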
# 14-3-3 Bad PPI = disrupts binding of bovine 14-3-3 zeta to phospho-Bad peptide. P63103. TR-FRET 14-3-3zeta/Dy647-pBad peptide displacement, 1 h. inhibition, % at 21.7 µM. 220,000 compounds, 0.71% hits. AID 781;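 active = inhibition above about 70%, limit read from the data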;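 note: 0% = full 14-3-3 plus peptide FRET controls and 100% = background without 14-3-3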
# Target sequence (P63103 whole entry, looked up): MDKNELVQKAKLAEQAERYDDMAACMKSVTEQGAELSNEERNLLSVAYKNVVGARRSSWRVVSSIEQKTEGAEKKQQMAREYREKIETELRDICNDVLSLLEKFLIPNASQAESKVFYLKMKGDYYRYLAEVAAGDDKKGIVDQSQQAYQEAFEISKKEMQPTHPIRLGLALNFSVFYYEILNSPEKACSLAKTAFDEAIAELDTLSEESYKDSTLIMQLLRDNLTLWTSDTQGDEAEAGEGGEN
# ROMK primary = human ROMK K+ channel modulation, primary screen. P48048. 130,000 compounds, 2% hits. B-score at 10 µM. Tet-inducible ROMK, thallium flux fluorescence; actives lie on both sides;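 active = signal ratio slope over the read window, or its plate-corrected B-score, at least 3 SD from the plate mean, either direction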;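 note: B-score of the F/F0 ratio slope over 7 to 12 s after thallium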
# Target sequence (P48048 whole entry, looked up): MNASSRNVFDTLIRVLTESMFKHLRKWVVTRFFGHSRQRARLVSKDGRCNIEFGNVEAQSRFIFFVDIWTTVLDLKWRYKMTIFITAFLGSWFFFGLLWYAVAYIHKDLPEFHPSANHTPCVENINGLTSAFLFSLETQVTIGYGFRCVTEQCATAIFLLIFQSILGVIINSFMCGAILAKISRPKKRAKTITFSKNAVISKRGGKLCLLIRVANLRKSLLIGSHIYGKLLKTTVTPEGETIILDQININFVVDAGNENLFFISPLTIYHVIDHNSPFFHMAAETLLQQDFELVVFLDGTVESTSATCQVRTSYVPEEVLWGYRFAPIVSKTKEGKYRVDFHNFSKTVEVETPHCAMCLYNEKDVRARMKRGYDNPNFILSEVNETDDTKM
# TNF death inh = blocks TNF-alpha induced death of Jurkat FADD-/- cells; Jurkat FADD-/- TNF necroptosis rescue, ATP luminescence, 24 h; 0 = TNF only, 100 = no-TNF cells; activation (protection from cell death), % at 10 µM; 220,000 compounds, 0.068% hits;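 active = activation, meaning protection from cell death, of at least 50% relative to plate controls; inactive = activation below 50%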;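 note: necroptosis triggered by 40 ng/mL TNF-alpha added together with compound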
# HMGR II inh = blocks class II HMG-CoA reductase of Enterococcus faecalis. purified E. faecalis HMGR, NADPH absorbance 340 nm kinetic. inhibition, % at 10 µM. 190,000 compounds, 0.41% hits. AID 1066;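 active = inhibition above a set limit, the median over all tested compounds plus 3 SD, cut at about 9.5% in these data; inconclusive = no clear call, values can overlap the other calls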;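 note: enzyme runs in reverse so mevalonate oxidation gives rising NADPH absorbance; 0% = complete reaction with DMSO and 100% = background rate lacking mevalonate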
# Calpain2 inh = inhibitors of pig calpain II; purified calpain II, fluorogenic peptide substrate, 30 min; inhibition, % at 16 µM; 220,000 compounds, 0.37% hits;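 active = inhibition above about 50%, limit read from the data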
# ROMK hit retest = human ROMK channel modulation, retest confirmation. 3,000 compounds, 54% hits. normalized thallium flux (F/F0 slope) at 10 µM. ROMK thallium flux, fluorescence ratio; active compounds read low. shares compounds with ROMK primary. AID 1917;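 active = Flux at 10 µM at least 3 SD below or above vehicle control mean in one or both replicates; inconclusive = no clear call, values can overlap the other calls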
# Numbers without * were called inactive; i = inactive; ? = inconclusive; . = no result given. Most compounds without a hit are left out; they make up all but 3% or so of the library.
SMILES,L929 necroptosis,14-3-3 Bad PPI,ROMK primary,TNF death inh,HMGR II inh,Calpain2 inh,ROMK hit retest
COc1ccc(OC)c(C2NC(=S)NC3=C2N2CCC3CC2)c1 (centres undefined),0.1,4.9,2.95*,-0.6,-6.1,20.5,0.0744
c1ccc(CC2=NCCN2)cc1,-0.4,-0.8,3.1*,-0.6,-2.1,23.9,0.0794
Cc1nc2cc(F)ccc2n1C1CCN(S(=O)(=O)c2ccccc2)CC1,0.7,5.0,-6.13*,-1.8,0.9,-22.9,?
c1ccc(C2CCC(N3CCNCC3)CC2)cc1 (centres undefined),0.8,38.1,-1.62,3.4,-1.3,17.7,.
Nc1cccc2c1C(=O)N(C(=O)/C=C/c1ccc(F)cc1)C2=O,1.6,2.0,-1.54,-3.4,1.6,i,.
Cc1ccc2[nH]c3c(N4CCN(Cc5ccc6c(c5)OCO6)CC4)ncnc3c2c1,1.2,-5.8,-3.81*,-4.5,-0.5,-136.3,0.0615*
COc1ccc(N/N=C(C)/C(=N/O)C(=O)Nc2ccccc2)cc1,-2.2,-6.7,0.13,-12.9,-2.5,-2.0,.
COC(=O)c1ccc(-c2sc3nc(N4CCOCC4)c4c(c3c2N)CCCC4)o1,-0.2,.,-4.29*,-3.0,0.1,-184.8,0.0582*
Cc1oc(-c2ccc(Cl)cc2)cc1C(=O)O,0.9,8.9,-0.00602,1.3,.,0.8,.
Cc1cc(/C=N/n2cnnc2)c(C)n1-c1ccc(Cl)cc1Cl,-1.7,-6.8,3.25*,-6.1,-9.9,-6.1,?
CCOc1cc(CNCCCN2CCOCC2)cc(Br)c1OCc1ccccc1Cl,8.4,0.4,-1.62*,-4.0,-7.7,-13.3,?
O=C(c1nnsc1S(=O)c1ccc(Cl)cc1)N1CCOCC1 (centres undefined),28.4,6.1,-6.29*,-12.1,-0.1,7.9,0.0519*
CCCCCCCCCCn1ccc(=N)cc1,2.8,6.3,-3.62*,-21.6,.,21.7,?
CCOc1cc(/C=N/Nc2nc(Nc3ccccc3)nc(N3CCCCC3)n2)ccc1OCC(=O)O,-0.3,1.3,0.632,2.3,-0.1,-5.1,.
c1ccc2c(SCc3cn4ccccc4n3)nncc2c1,-0.5,-2.8,-0.444,0.7,0.8,-14.8,.
COc1cccc2[nH]c3c(N4CCc5ccccc5C4)ncnc3c12,1.9,-3.6,-0.506,-8.5,.,-111.6,.
COc1ccc(-n2c(O)c(/C=N/NS(=O)(=O)c3cc(C)ccc3C)c3ccccc3c2=O)cc1OC,0.8,-10.0,.,0.7,-0.9,-83.2,.
COc1cc(/C=N/NC(=O)C(=O)/C=C2\NC(C)(C)Cc3ccccc32)ccc1O,1.2,40.7,2.15*,-10.8,.,-16.6,0.0827
CC1(C)CC(=O)C2=C(C1)c1c(ccc3ccccc13)NC2c1ccc(Br)o1 (centres undefined),0.2,-4.7,-1.56,-1.9,-2.9,-360.1,.
COc1cc2c(cc1OC)CN(CCC(=O)c1ccc(Br)cc1)CC2,3.3,-13.4,-4.04*,0.7,1.2,-33.2,?
CNC(=O)C1CC(=O)N/C(=N/N=C(\C)c2cccs2)S1 (centres undefined),-0.3,-6.0,.,-1.1,-1.2,-9.3,.
O=C(CCc1ccccc1)N1CCN(c2ccc([N+](=O)[O-])cc2)CC1,0.1,-4.8,-3.6*,-0.7,-5.2,7.9,0.063*
COC(=O)[C@@]1(Cc2ccc(F)cc2)[C@H]2c3cc(C(=O)N4CCCC4)n(CCc4ccc(O)c(O)c4)c3C[C@H]2CN1C(=O)c1ccccc1,3.0,-5.1,-2.28,-10.4,-3.5,-77.8,?
CCN(CC)S(=O)(=O)c1ccc2c(c1)nc(CCC(=O)Nc1ccccc1Cc1ccccc1)n2CC,0.5,2.9,-1.98,-0.7,0.4,-2.5,.
CC/C(C)=N/Nc1nc2c(c(=O)[nH]c(=O)n2C)n1CCc1ccccc1,4.5,-12.8,.,-1.1,-0.3,-35.4,.
SMILES,L929 necroptosis,14-3-3 Bad PPI,ROMK primary,TNF death inh,HMGR II inh,Calpain2 inh,ROMK hit retest
Cc1ccc2[nH]c3c(N4CCCCCC4)ncnc3c2c1,6.6,-1.1,-4.03*,-10.2,-5.0,3.2,0.0582*
CC(=O)NS(=O)(=O)c1ccc(NC(=O)CSc2ccccc2)cc1,0.0,-1.6,.,0.1,.,20.2,0.0785
O=C(CCC1CCCCC1)NNC(=O)NC12CC3CC(CC(C3)C1)C2,-0.3,1.4,-3.09*,-0.1,-0.9,8.6,0.0706
Cc1ccc(C2(CCNC(C)c3cccs3)CCOC(C(C)C)C2)cc1 (centres undefined),0.9,-9.9,-0.083,5.2,0.2,13.1,.
O=P(c1ccccc1)(c1ccccc1)c1nc(-c2ccccc2)oc1NCc1ccccc1,3.0,-6.9,-1.9*,-0.5,-3.7,22.2,0.0775
CCn1nnnc1SCC(=O)c1cc(OC)ccc1OC,1.4,-1.4,.,4.7,-3.6,-28.4,.
CN(Cc1ccc(Cl)cc1)C(=O)CCl,0.1,-2.1,-4.66*,-10.4,-2.9,-5.2,?
Cc1ccc(C(=O)N(c2ccccc2)C2CC(C)N(C(=O)c3ccco3)c3ccccc32)cc1 (centres undefined),-0.9,2.3,-1.69,-5.7,-5.7,-153.2,.
O=c1cc(-c2ccccc2[N+](=O)[O-])oc2ccccc12,2.6,38.3,2.38*,-3.6,-5.2,11.9,0.0793
Clc1cncc(Cl)c1N/N=C/c1ccncc1,-0.8,-2.7,4.1*,-24.6,3.7,-8.0,0.117*
N#C/C(=C\c1cccc([N+](=O)[O-])c1)c1nnc2n1CCCCC2,0.8,-16.3,-4.44*,0.3,3.2,-1.6,0.046*
O=C(Cn1cc[n+](CC(=O)c2ccccc2)c1)c1ccccc1,-0.1,7.9,.,-1.6,-2.8,5.7,.
O=Cc1cccc(OC(=O)c2ccc(Cl)cc2Cl)c1,0.9,-16.1,3.01*,-0.6,-3.6,-19.5,0.0877
CC(C)Cc1nc(N2CCN(C(=O)c3ccco3)CC2)c(C#N)c2c1CCC2,-0.6,6.5,-2.89,-2.2,-0.5,-77.1,0.0667*
CNCCCC1c2ccccc2C=Cc2ccccc21,9.0,-0.7,.,-1.3,-2.4,-5.9,.
Cc1cc(N2CCOCC2)ccc1/C=C1\NC(=O)N(CC(=O)Nc2ccccc2C)C1=O,-0.4,-4.7,0.745*,2.6,4.1,-16.6,?
CC(=O)N1CCN(C(=S)c2ccc(-c3ccc(Cl)cc3)o2)CC1,0.3,16.1,-2.55*,-2.9,-1.6,2.4,0.0551*
Cc1ccc(NC(=O)c2cc(-c3ccccc3)nn2-c2ccccc2)cc1,2.5,-5.5,0.758,1.6,3.2,3.3,.
O=C(c1cccc(C(=O)N2CCN(c3ccccc3)CC2)c1)N1CCN(c2ccccc2)CC1,0.0,3.1,-0.284,-1.2,-2.1,-7.7,.
O=C(Cn1nc(CNc2ccc(Cl)cc2)[n+]2c1CCCCC2)c1ccc(Br)cc1,0.6,4.4,-3.72*,3.0,0.6,11.2,0.0533*
COc1cc(NS(=O)(=O)c2ccc(NC(=S)NC(=O)c3ccco3)cc2)ncn1,30.7,-7.4,0.251,0.7,-2.2,-14.0,.
